The text below walks through data of PubChem BioAssay (NCATS).

Records with an inconclusive call do not appear. A number with no mark means an inactive call. Activity calls are given as the source filed them. The call rests on the fitted dose curve; in most records, active means well fitted inhibition curve with a large enough effect; inconclusive means small, poorly fitted or top-dose-only effect; inactive means flat fitted curve, though single readings scatter.

Assay [1] can be described thus: qHTS profiling for inhibitors of Plasmodium falciparum proliferation (AID 504749). Further: nearly all actives have a fitted effect of over 60% in size.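 On activity, negative = inhibition: 0% = DMSO vehicle and full inhibition = artemisinin control.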 The note with it: P. falciparum in erythrocytes, SYBR Green DNA, 72 h. The essentials: (§1)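 Three-day growth assay of blood-stage parasites in erythrocytes (0.3% parasitemia, 2.5% hematocrit) at 37 C, 5% CO2, quantified by SYBR Green DNA staining after overnight detergent lysis.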
(In qHTS, concentration-response curves come from the screen itself.)

A further assay relates to 3D7. The assay is described as above. Particulars: P. falciparum in erythrocytes, SYBR Green DNA, 72 h; series mostly up to 28.7 µM. The essentials: as §1
The subject of another assay is AS120. The description is as above. The note with it: P. falciparum in erythrocytes, SYBR Green DNA, 72 h; series mostly up to 28.7 µM. The essentials: as §1
A further assay deals with ATS189. The assay is described as above. Particulars: P. falciparum in erythrocytes, SYBR Green DNA, 72 h; series mostly up to 28.7 µM. The essentials:
as §1

The test system of another assay is C2A. The assay is described as above. The note with it: P. falciparum in erythrocytes, SYBR Green DNA, 72 h; series mostly up to 28.7 µM. The method in brief:
as §1

For a further assay, the system named is CP185. The assay is described as above. Particulars: P. falciparum in erythrocytes, SYBR Green DNA, 72 h; series mostly up to 28.7 µM. The method in brief:
as §1

Another assay concerns CP191. The assay is described as above. Particulars: P. falciparum in erythrocytes, SYBR Green DNA, 72 h; series mostly up to 28.7 µM. The method in brief:
as §1

A further assay deals with AA1029. The assay is described as above. Particulars: P. falciparum in erythrocytes, SYBR Green DNA, 72 h; series mostly up to 28.7 µM. The essentials:
as §1

A further assay concerns ATS95. The assay is described as above. Particulars: P. falciparum in erythrocytes, SYBR Green DNA, 72 h; series mostly up to 28.7 µM. The method in brief: as §1
Another assay concerns 7G8. Described as above. The note with it: P. falciparum in erythrocytes, SYBR Green DNA, 72 h; series mostly up to 28.7 µM. The essentials: as §1
[2] abbreviates: at 12.8 µM (top of the series), parasite line A.
[3] abbreviates: at 12.8 µM (top of the series), parasite line B.
[4] abbreviates: at 28.7 µM (top of the series), parasite line A.
[5] abbreviates: at 28.7 µM (top of the series), parasite line B.
Potency means the concentration at half of the fitted maximal effect.

As for `CN1CCN(C(c2ccccc2)c2ccccc2)CC1`, the results for the activity, negative = inhibition in [1] (setting [2]) and in assay [1] (setting [3]) were 3.5% and -5.02%, respectively. The Potency result in the assay with 3D7, with AS120, in the assay on ATS189, in the assay with C2A, with CP185 and in the assay with CP191 was “inactive” in each case.
Turning to `Cc1c(C)n(Cc2ccccc2)c2ccc(C(=O)OCCN(C)C)cc12`, the activity, negative = inhibition in [1] (setting [4]) was 11.1%; in assay [1] (setting [5]), -2.16%. The Potency entry in the assay on 3D7, in the assay with AA1029, in the assay with AS120, with ATS189, with ATS95 and with C2A was “inactive” in each case. Further, the Potency result in the assay with CP185 and with CP191 was “inactive” each time.
As for `C[C@H]1C[C@H]2[C@@H]3CCC4=CC(=O)C=C[C@]4(C)[C@@]3(Cl)[C@@H](O)C[C@]2(C)[C@@]1(O)C(=O)CO`, the activity, negative = inhibition in [1] (setting [4]) is 2.21%; in assay [1] (setting [5]), 13.1%. In addition, the Potency entry in the assay on 3D7, in the assay with AA1029, in the assay on AS120, in the assay on ATS189, with ATS95 and in the assay on C2A was “inactive” in each case. Also, the Potency entry in the assay with CP185 and with CP191 was “inactive” throughout.
For `CN1CCN(CCCN2c3ccccc3Sc3ccc(S(=O)(=O)N(C)C)cc32)CC1`, the activity, negative = inhibition was 5.01% in assay [1] (setting [2]) and -5.83% in [1] (setting [3]). The Potency is 0.891 µM (active) with 7G8, 3.55 µM (active) in the assay on ATS189 and 3.98 µM (active) in the assay on CP191. The Potency result in the assay with AA1029 and in the assay on CP185 was “inactive” in each case.
Turning to `c1ccc(OCc2ccc(CCCN3CCOCC3)cc2)cc1`, the activity, negative = inhibition in assay [1] (setting [4]) was 3.42%; in assay [1] (setting [5]), 8.4%. Moreover, the Potency entry with 3D7, in the assay with AA1029, in the assay on AS120, in the assay on ATS189, in the assay with ATS95 and in the assay with C2A was “inactive” throughout. For the same molecule, the Potency entry in the assay with CP185 and in the assay with CP191 was “inactive” each time.
In the case of `CNCCC(Oc1ccccc1C)c1ccccc1` (stereo not drawn), the activity, negative = inhibition in assay [1] (setting [4]) was 4.27%; in assay [1] (setting [5]) it was 4.69%. Besides, the Potency entry in the assay with 3D7, with ATS189, in the assay with ATS95, in the assay on C2A, with CP185 and with CP191 was “inactive” in each case.
Consider `CCN1CCCC1=O`, for which the activity, negative = inhibition in assay [1] (setting [4]) is 3.13%; in assay [1] (setting [5]), 11.2%. In addition, the Potency entry with 3D7, with AA1029, in the assay on AS120, in the assay on ATS189, with ATS95 and in the assay with C2A was “inactive” throughout. For the same molecule, the Potency result with CP185 and with CP191 was “inactive” each time.
`O=C(N/N=C/c1ccccc1O)c1ccncc1`: the Potency in assay [1] (parasite line A) is 6.31 µM (active); in assay [1] (parasite line B), 11.2 µM (active); with 7G8 it was 8.91 µM (active); in the assay on AA1029, 11.2 µM (active); with AS120, 4.47 µM (active); in the assay with C2A, 11.2 µM (active).
Regarding `CC(=O)c1ccc2c(c1)N(CCCN1CCC(CCO)CC1)c1ccccc1S2`, the activity, negative = inhibition was -2.26% in assay [1] (setting [2]) and 0.0996% in [1] (setting [3]). In addition, the Potency entry in the assay with 3D7, in the assay with AA1029, with AS120, in the assay on ATS189, in the assay with ATS95 and with C2A was “inactive” each time. In addition, the Potency entry in the assay on CP185 and in the assay on CP191 was “inactive” each time.
Consider `CCCCN1CCCC1C(=O)Nc1c(C)cc(C)cc1C` (stereo not drawn), for which the activity, negative = inhibition is -15.8% in assay [1] (setting [4]) and -3.59% in assay [1] (setting [5]). The Potency entry in the assay on 3D7, in the assay on AA1029, with AS120, in the assay on ATS189, with ATS95 and in the assay with C2A was “inactive” in each case. The Potency entry with CP185 and in the assay on CP191 was “inactive” each time.
On to `CCCN1CCCC[C@H]1C(=O)Nc1c(C)cccc1C`, for which the activity, negative = inhibition is 9.76% in assay [1] (setting [4]) and 10.7% in assay [1] (setting [5]). Further, the Potency result in the assay with 3D7, with AA1029, in the assay on AS120, in the assay on ATS189, in the assay with ATS95 and in the assay on C2A was “inactive” each time. The Potency result in the assay on CP185 and in the assay with CP191 was “inactive” each time.
For the molecule `CCN1CCN(c2cc3c(cc2F)c(=O)c(C(=O)O)cn3C2CC2)CC1`, the activity, negative = inhibition is -8.55% in assay [1] (setting [4]) and -3.41% in assay [1] (setting [5]). Also, the Potency result in the assay with 3D7, in the assay on AA1029, in the assay with AS120, with ATS189, in the assay on ATS95 and with C2A was “inactive” each time. The Potency entry with CP185 and with CP191 was “inactive” in each case.
In the case of `CCCCOc1cc(C(=O)NCCN(CC)CC)c2ccccc2n1`, the activity, negative = inhibition in [1] (setting [2]) is 7.49%; in assay [1] (setting [3]) it was 7.29%. For the same molecule, the Potency entry in the assay with 3D7, in the assay with AA1029, in the assay on AS120, in the assay with ATS189, in the assay with ATS95 and in the assay on C2A was “inactive” throughout. Besides, the Potency entry with CP185 is “inactive”.
